We go through 96 compounds from PubChem BioAssay AID1626 (SRMLSC, 2009).

What is called inhibition is the drop in the measured response relative to a control, in per cent.

Several values for one entry are separate records, joined by “and”; a condition that tells them apart may be missing. Equal values may be shown once. Screen size: about 220,000 compounds; about 2,000 (0.91%) were called active. Roughly 2% stayed inconclusive and do not appear here. These entries were drawn from the full list. Measured potencies and affinities stand elsewhere. A number with no mark means an inactive call. No stated cut-off is given here; in the data, inconclusive means inhibition above about 80% without an active follow-up result; inactive means below that; test concentration not stated here.

The nature of this test: M. tuberculosis H37Rv growth inhibitors, H37Rv strain (AID 1626).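 Further: bacteria incubated seven days before Alamar blue readout; 0% = bacteria only wells and 100% = bacteria with antibiotic wells.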 To be noted: hits give high values, concentration not given here.
On to `Cn1c(=O)c([N+](=O)[O-])c(NCCCn2ccnc2)c2ccccc21`, for which the inhibition was -3.33%.

As for `Cc1ccccc1-n1nnnc1SC(C)C(=O)NC1CCCc2ccccc21` (stereo unspecified), the inhibition was 10.2%.

On to `Cc1ccc(C(=O)CSc2nnc(CNc3ccc(C)cc3C)o2)cc1`, for which the inhibition was -7.6%.

`O=C(CSc1nnc(CNc2ccc(F)cc2)o1)OC1CCCCC1`: the inhibition is 25.5%.

In the case of `Cn1c(CNc2cccc(Cl)c2)nnc1SCC(=O)OC1CCCCC1`, the inhibition was 62.1%.

For `Cc1ccc(NCc2nnc(SCC(N)=O)o2)c(C)c1`, the inhibition is -3.32%.

In the case of `COC(=O)Nc1ccc(S(=O)(=O)N2CCCCC2C(=O)NCc2ccco2)cc1` (stereo unspecified), the inhibition is -7.03%.

`O=C(COC(=O)CNS(=O)(=O)/C=C/c1ccccc1)NC1CCS(=O)(=O)C1` (stereo unspecified): the inhibition is -7.59%.

Regarding `O=C(COc1ccc(Br)cc1Br)NC(=O)NC1CCCC1`, the inhibition was 3.86%.

With `Cc1ccc(CNc2ccc(N3CCOCC3)c(C(=O)O)c2)s1`, the inhibition is -3.09%.

With `O=C1c2cccc3cccc(c23)C(=O)N1CC1CCN(CC(O)COCc2ccc3c(c2)OCO3)CC1` (stereo unspecified), the inhibition was 76.5%.

On to `COc1cccc(OCC(O)CN2CCC(CN3C(=O)c4cccc5cccc(c45)C3=O)CC2)c1` (stereo unspecified), for which the inhibition was -4.13%.

In the case of `CCCCN(CCCC)C(=O)c1cc(Cl)ccc1[N+](=O)[O-]`, the inhibition is 11%.

For the compound `CCN(CC)C(=O)c1cc([N+](=O)[O-])cc2c1-c1ccc([N+](=O)[O-])cc1C2=C(C#N)C#N`, the inhibition was 23%.

Turning to `C=CCNC(=O)C1CC(=O)N(c2ccc(OCC(=O)Nc3ccc(Cl)c(C(F)(F)F)c3)cc2)C1` (stereo unspecified), the inhibition is -8.95%.

For `Cc1cc(C)c(-c2cc(NC(=O)COC(=O)c3ccc(CO)cc3)n(-c3ccccc3)n2)cc1C`, the inhibition is 4.29%.

`CC(=O)N1CCN(C(=O)CCc2c[nH]c3ccccc23)CC1`: the inhibition is 3.68%.

`COc1ccc(N2CCN(C(=O)CCc3c[nH]c4ccccc34)CC2)cc1`: the inhibition was -4.15%.

Regarding `COC(=O)C1CCN(C(=O)COC(=O)Cc2c[nH]c3ccccc23)CC1`, the inhibition is 2.16%.

For `COc1ccc(CNC(=O)COC(=O)CCc2c[nH]c3ccccc23)cc1`, the inhibition is 4.73%.

For `COc1ccc(C)cc1NC(=O)CSc1nnc(-c2ccco2)n1Cc1ccco1`, the inhibition was -0.88%.

As to `CC(=O)Nc1sc(N/N=C\c2cccc(Cl)c2)nc1-c1cccs1`, the inhibition is 54.5%.

As for `CCS(=O)(=O)N1CCCC(C(=O)NCCN(C)Cc2ccccc2)C1` (stereo unspecified), the inhibition is -6.72%.

As to `Cc1ccc(C(=O)CSc2ncnc3ccccc23)o1`, the inhibition is 10.6%.

For `COc1ccc(CCN(Cc2cccs2)S(=O)(=O)c2ccc(C(=O)O)cc2)cc1OC`, the inhibition was -3.72%.

`CSc1nnc(-c2cnccn2)n1Cc1ccccc1`: the inhibition is -1.1%.

With `CC(C)(C)c1ccc(OCCC(=O)NC2=NCCS2)cc1`, the inhibition is -11.7%.

As for `CCOc1ccc(OCCCC(=O)NC2=NCCS2)cc1`, the inhibition is -1.83%.

In the case of `c1ccc(COc2ccccc2CNC23CC4CC(CC(C4)C2)C3)cc1`, the inhibition is 17%.

Take `COc1cccc(CNC23CC4CC(CC(C4)C2)C3)c1OCc1ccccc1`: the inhibition is 13.5%.

For the compound `CS(=O)(=O)N1CCN(C2Cc3ccccc3C2)CC1`, the inhibition is -13.7%.

For the compound `O=[N+]([O-])c1ccc(O)c(C=Nc2ccc3c(c2)OCO3)c1`, the inhibition is 8.62%.

Regarding `O=[N+]([O-])c1ccc(O)c(C=Nc2ccc3c(c2)OCCO3)c1`, the inhibition was 77.5%.

`Cc1cccc(Nc2nc(N3CCN(C)CC3)nc(N)c2[N+](=O)[O-])c1`: the inhibition was 16.3%.

For the compound `CCN1CCN(c2nc(N)c([N+](=O)[O-])c(Nc3ccc(C)c(C)c3)n2)CC1`, the inhibition was 51.5%.

As for `N#Cc1ccccc1Cn1c(=O)n(Cc2ccc(C(=O)NCc3ccco3)cc2)c(=O)c2sccc21`, the inhibition was -3.31%.

Take `CN1C(=O)C(O)(CC(=O)c2ccncc2)c2ccccc21` (stereo unspecified): the inhibition was 3.47%.

Take `C/C(CC1(O)C(=O)N(C)c2ccccc21)=N\O` (stereo unspecified): the inhibition was -3.6%.

Turning to `COc1cc(OC)c(N(C)C(=O)CCNC(=O)Cn2cnc3ccccc3c2=O)cc1Cl`, the inhibition is -0.76%.

On to `NC(=NC(=O)c1ccc(Cl)cc1)N1N=CCC1c1ccccc1` (stereo unspecified), for which the inhibition was 11.8%.

Regarding `COc1ccc(C2c3ccc(O)cc3Oc3ncn(CCN4CCOCC4)c(=N)c32)cc1` (stereo unspecified), the inhibition is -0.84%.

As for `Cc1ccc(-c2nn(-c3ccccc3)cc2NC(=O)c2ccccc2)cc1`, the inhibition is -0.55%.

Regarding `CC(=O)Nc1cn(-c2ccccc2)nc1-c1ccccc1`, the inhibition was -0.45%.

As to `O=C(CCl)Nc1cn(-c2ccccc2)nc1-c1ccc(F)cc1`, the inhibition is 61.8%.

In the case of `O=C(Nc1cn(-c2ccccc2)nc1-c1ccc(Cl)cc1)c1ccccc1`, the inhibition is 9.57%.

On to `CNC(=S)N1CCc2ccccc2C1`, for which the inhibition was 3.08%.

As to `COc1ccc(NC(=O)C(NC(=O)CNC(C)=O)c2ccc(C)cc2)cc1` (stereo unspecified), the inhibition was -6.91%.

`O=C(CCN1C(=O)c2ccccc2C1=O)NC(=S)Nc1ccccc1Cl`: the inhibition was 9.27%.

As for `Oc1[nH]c2ccccc2c1C=Nc1ccc2c(c1)OCCO2`, the inhibition is 6.37%.

Consider `O=C(NCCCn1ccnc1)c1nn2c(C(F)(F)F)cc(-c3ccccc3)nc2c1Cl`, for which the inhibition was -4.76%.

In the case of `O=C(NCCCn1ccnc1)c1cc2nc(-c3ccc(Br)cc3)cc(C(F)(F)F)n2n1`, the inhibition was 6.06%.

Take `O=C(O)COCC(=O)Nc1ccccc1-c1ccccc1`: the inhibition is -0.81%.

On to `COc1ccc(CN(C)Cc2nc3scc(-c4ccccc4)c3c(=O)[nH]2)cc1OC`, for which the inhibition was 3.92%.

In the case of `CCOC(=O)N1CCN(c2ccc(Cl)c(Cl)c2)CC1`, the inhibition was 6.01%.

Regarding `COC(=O)N1CCN(c2ccc(Cl)c(Cl)c2)CC1`, the inhibition is -4.81%.

On to `O=S1(=O)CCN(CCc2c[nH]c3ccccc23)CC1`, for which the inhibition was 3.01%.

For the compound `CC(=O)Nc1nnc(-c2ccccn2)o1`, the inhibition was -3.3%.

In the case of `O=C(Nc1nnc(-c2ccncc2)o1)c1cccc(N2C(=O)CCC2=O)c1`, the inhibition was -4.89%.

As to `O=C(CCc1ccccc1)Nc1nnc(-c2ccccn2)o1`, the inhibition was -4.88%.

As for `COC(=O)c1ccc(C(=O)Nc2nnc(-c3cccnc3)o2)cc1`, the inhibition is -5.5%.

With `N#Cc1ccc(C(=O)Nc2nnc(-c3ccccn3)o2)cc1`, the inhibition was 1.74%.

Consider `CCC(=O)Nc1nnc(-c2ccccn2)o1`, for which the inhibition was 5.88%.

For `Cc1nnsc1C(=O)N(Cc1ccccc1)C(C)C`, the inhibition is -4.27%.

With `Cc1ccc(CNC(=O)C2CC(c3cccc(F)c3)=NO2)cc1` (stereo unspecified), the inhibition is 9.15%.

Regarding `OC(C#CCN1CCOCC1)(c1ccccc1)C1CCCC1` (stereo unspecified), the inhibition is 2.94%.

Consider `Cc1ccc(C(=O)CSc2nnc(COc3cc(C)cc(C)c3)o2)cc1`, for which the inhibition was -3.69%.

Regarding `O=C(CSc1nnc(COc2ccccc2Cl)o1)NC(=O)NC1CCCC1`, the inhibition was 5.08%.

`Cc1ccc(C(=O)CSc2nnc(COc3cccc(C)c3)o2)cc1`: the inhibition was -2.67%.

Turning to `CC1CCCCC1NC(=O)CSc1nnc(COc2ccccc2Cl)o1` (stereo unspecified), the inhibition was -2.14%.

As for `CCOC(=O)CSc1nnc(COc2cccc(C)c2)o1`, the inhibition was -4.7%.

For the compound `Cc1cc(C)nc(SCc2nnc(SCC(=O)OC3CCCCC3)o2)n1`, the inhibition is 48.1%.

For `CCn1cc(C(=O)OCC(=O)Nc2c(C)cccc2C)c(=O)c2ccc(C)nc21`, the inhibition was 0.89%.

Take `Cc1ccccc1CSCCNC(=O)CCSc1ccccc1`: the inhibition was -2.07%.

For the compound `CCOC(=O)c1ccc(NC(=O)CSc2nnc(COc3ccccc3OC)n2CC)cc1`, the inhibition was 6.35%.

As for `CCc1cccc(CC)c1NC(=O)c1ccccc1CCc1ccccc1`, the inhibition is 2.03%.

In the case of `COC(c1ccccc1)c1nnc(CCC(=O)N(C)CCc2ccccc2)o1` (stereo unspecified), the inhibition is -1.5%.

Turning to `O=C(CCn1cnc2ccccc2c1=O)Nc1nc(-c2ccc(Br)cc2)cs1`, the inhibition was -1.09%.

On to `COc1ccc(/C=C2/N=C(SCC(=O)Nc3cc(C)on3)N(c3ccccc3)C2=O)cc1`, for which the inhibition was 2.4%.

Regarding `C=CCn1c(CNC(=O)c2ccccc2C)nnc1SCC(=O)NC1CCCC1`, the inhibition was -7.41%.

`CN1CCN(c2ccc(F)cc2N)CC1`: the inhibition was 0.4%.

For `CN1CCN(C2=Cc3ccccc3Sc3cc(F)ccc32)CC1`, the inhibition was 2.61%.

Take `CN1CCN(CCCN2c3ccccc3Sc3ccc(Cl)cc32)CC1`: the inhibition was -5.97% and 68.2% and 79.9%.

With `CN1CCN(C2=Cc3ccccc3Sc3cc(F)c(F)cc32)CC1`, the inhibition was 11.1%.

For the compound `CCc1ccc(CCC(=O)Nc2nnc(CC)s2)o1`, the inhibition was 7.07%.

For `COc1ccc(CNc2nc3nc(C)c(Cl)c(C)n3n2)cc1`, the inhibition was -2.45%.

Turning to `O=S(=O)(c1ccc2c(c1)OCCCO2)N1CCNCC1`, the inhibition is -0.23%.

Regarding `O=C(c1ccc2c(c1)OCCO2)N1CCCC(CNS(=O)(=O)c2cccs2)C1` (stereo unspecified), the inhibition was 4.35%.

`Cc1[nH]c2ccccc2c1SCCNC(=O)c1ccc(Br)o1`: the inhibition was -0.07%.

For `CCC(=O)Nc1cccc(NC(=O)c2ccc(C)c([N+](=O)[O-])c2)c1`, the inhibition was 15.4%.

As to `CC(=O)OCCNC(=O)c1cc2ccccc2oc1=O`, the inhibition was -6.56%.

As for `CN(C)CCNC(=O)c1cc2ccccc2oc1=O`, the inhibition was 2.99%.

For `CCC1(CC)C(=O)N(C)C(=O)NC1=Nc1ccc(OC)cc1`, the inhibition was -7.12%.

With `O=S(=O)(Nc1nccs1)c1ccc(F)cc1`, the inhibition is -3.51%.

In the case of `NS(=O)(=O)c1ccc(N=C2C(=O)Nc3ccccc32)cc1`, the inhibition was -2.66%.

As for `O=[N+]([O-])c1ccccc1S(=O)(=O)NCc1ccco1`, the inhibition is 9.2%.

Consider `Cc1ccc2cc(CN(CC3CCCO3)C(=S)NCc3ccco3)c(=O)[nH]c2c1` (stereo unspecified), for which the inhibition was 1.74%.
